For 39 compounds, growth results are on record in PubChem BioAssay (NCI).

Several values for one entry are separate records, joined by “and”; a condition that tells them apart may be missing. Equal entries are not always repeated. The panel holds about 83,000 compounds, 20% with a hit somewhere; the sample as a whole holds those more often.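 Note: values are percent growth. 100 is the growth of untreated cells, values between 100 and 0 indicate rising inhibition; between -100 and 0 indicates cell death.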 Unmarked numbers belong to inactive results. Activity calls are given as the source filed them.

For one assay, the system named is UO-31 renal. The assay is described as follows: NCI-60 one-dose screen, 48 h (100 = growth as untreated, 0 = no growth, -100 = all killed). Conditions: 1 µM. As for the experimental part: Growth inhibition of the UO-31 human tumor cell line is measured as a screen for anti-cancer activity. Cells are grown in 96 well plates and exposed to the test compound for 48 hours. Compounds are tested at a single concentration, which is 10^-5 M for most compounds. The reported endpoint is percent growth (GI% or GIPRCNT), where numbers from 0 - 100% represent growth inhibition, and numbers from -100% - 0 represent cell death. For example, a value of 40 represents 60% growth inhibition. A value of 0 means no net growth occurred over the course of the experiment. A value of -40 indicates 40% of cells at the beginning of the experiment died by the end of the experiment. A value of -100 means all cells are dead at the end of the experiment.
NCI-60 Human Tumor Cell Lines Screen was performed using the standard one-dose NCI protocol, which is described in more detail at https://dtp.cancer.gov/discovery_development/nci-60/default.htm.
Compounds with GIPRCNT values below 10 were considered active. Activity score was based on GIPRCNT using the following formula: […]
Score is 0 for GIPRCNT values of 100 or above, 50 for GIPRCNT values of 0, and 100 for GIPRCNT values of -100.
Take `CC/C(=C(\c1ccc(O)cc1)c1ccc(OCCN(C)C(=O)COCCNC(=O)Cc2ccc3c(c2)CN([C@@H]2CCC(=O)NC2=O)C3=O)cc1)c1ccccc1`: the growth is 92%.

Staying with this assay, now noted: 10 µM.
`CC/C(=C(\c1ccc(O)cc1)c1ccc(OCCN(C)C(=O)COCCNC(=O)Cc2ccc3c(c2)CN([C@@H]2CCC(=O)NC2=O)C3=O)cc1)c1ccccc1`: the growth is 91.6%.

Still in this assay, the particulars now being: 10 µM unless noted.
With `Cc1cc(Cl)ccc1NC(=O)Nc1ccc(-c2ccc3c(c2)NC(=O)/C3=C\c2ccc[nH]2)cc1`, the growth is 78.3%.
Turning to `COc1ccc(N=Nc2c(N)nn3c(N)c(C#N)c(-c4ccc(C)cc4)nc23)cc1`, the growth is 61.1%.
With `CC1=C(C(=O)Nc2ccccc2)C(c2cccc(Cl)c2Cl)n2c(nc3ccccc32)N1` (stereo not given), the growth was 33.7%.
The same measure, in the same setting: the result for `Cc1ccc(C2CC(c3ccc(S(=O)(=O)NCCNc4nc(N(C)C)nc(N5CCOCC5)n4)cc3)=Nc3c(N)nc(N)nc3N2)cc1` (stereo not given) reads 36.9%; that for `Oc1cncc(-c2ccc3ncnc(N4CCc5cc(F)c(Cl)cc54)c3c2)c1`, 35.7%.
The same measure, in the same setting: the result for `Cc1ccc2nc(COc3ccc(C(=O)NNC(=O)Nc4ccc(Cl)c(C(F)(F)F)c4)cc3)[nH]c2c1` reads 110%; that for `CC1CCc2c(sc3nc(SCC(=O)c4cccc(Br)c4)n(-c4ccccc4)c(=O)c23)C1` (stereo not given), 16.6%.
As for `Cc1cnc2ccc(Oc3ccccc3-c3ccccc3)nn12`, the growth is 90.1%.
Turning to `CN(C)CCCc1ccc(Nc2cnn(C)c(=O)c2Cl)cc1`, the growth was 88.1%.
Take `COc1cccc(/C=C/c2nc3ccccc3c(=O)n2CC(=O)Nc2ccccc2)c1`: the growth is -24.8% (active).
Still for that read-out and setting: the same measure for `Cc1ccc(C2CC(c3ccc(NC(=S)Nc4ccccc4)cc3)=NN2c2ccc(S(N)(=O)=O)cc2)cc1` (stereo not given): 3.53% (active); for `COc1ccc2ccccc2c1/C=C1\SC(=Nc2ccc(O)cc2)NC1=O`: 17.7%.
In the case of `COc1ccc(N=Nc2c(N)nn3c(-c4cc5ccccc5oc4=O)ccnc23)cc1`, the growth was 40.7%.
On the same count and under the same terms, the result for `COc1cc(C2C(C(=O)OCc3ccccc3)=C(C)Nc3nc4ccccc4n32)cc(OC)c1OC` (stereo not given) reads 1.37% (active).
The same measure, in the same setting: the result for `COc1ccc(N=Nc2c(N)nn3c(N)c(C#N)c(-c4ccccc4)nc23)cc1` reads 28.4%.
For `COc1cc(/C=N/NC(=O)c2ccc(OCc3nc4ccc(C)cc4[nH]3)cc2)cc(OC)c1OC`, the growth was 66.2%.
Regarding `COc1ccc(-c2nc3ccc(-c4nnc(SCc5ccccc5)o4)cc3[nH]2)cc1OC`, the growth was -8.65% (active).
Same read-out and setting: the result for `COc1cc(CNC(=O)C[C@H](C)CCC=C(C)C)ccc1OCc1cn(-c2ccccc2F)nn1` reads 71.9%; that for `O=C(Cn1c(/C=C/c2ccc([N+](=O)[O-])cc2)nc2ccccc2c1=O)Nc1ccccc1`, 90.4%.
In the case of `CC(C)(C)OC(=O)N1C/C(=C\c2ccc(F)cc2)C(=O)/C(=C/c2ccc(F)cc2)C1`, the growth was -73.5% (active).
As to `Nc1ccc(-c2ccc3ncnc(N4CCc5cc(F)c(Cl)cc54)c3c2)cn1`, the growth is 3.05% (active).
Regarding `CS(=O)(=O)Nc1cncc(-c2ccc3ncnc(NCc4ccccc4)c3c2)c1`, the growth is 52.7%.
Consider `O=C1N/C(=N\c2nccs2)S/C1=C\c1ccc([N+](=O)[O-])cc1`, for which the growth was 12.6%.
Turning to `CN1C(=O)C2(C(C#N)=C(c3ccc(Cl)cc3)Nc3c2c(-c2ccccc2)nn3-c2ccccc2)c2ccccc21` (stereo not given), the growth was 71.7%.
As for `Nc1cccc(-n2c(COc3ccc(I)cc3)nc3ccccc32)c1`, the growth is 43.6% and 81.3%.
As to `COC(=O)c1cc(C(=O)CBr)n2c1ccc1c3ccccc3ccc12`, the growth is 24.3%.
The same measure, in the same setting: the same measure for `COC(=O)c1cc(C(C)=O)n2c3ccccc3c3ccccc3c12`: 38%; for `Clc1ccc(-c2nc3c4c(-c5ccccc5)c(-c5ccccc5)n(Cc5ccccc5)c4ncn3n2)cc1`: 1.71% (active); for `O=C(CSc1nc2ccccc2c(=O)[nH]1)Nc1ccccc1C(=O)O`: 71.8%.
`CC(=O)C[n+]1cccc2c3ccccc3ccc21`: the growth was 83%.
`COc1cccc(C(N)=Nc2ccc(OCCCCCCCCn3cncn3)cc2)c1`: the growth was 39.5%.
As to `Cc1ccc(C(=O)Nc2cc(-c3ccccc3)cc(C(F)(F)F)c2)cc1C#Cc1cnc2cccnn12`, the growth was 56.5%.
As to `Cn1cc(-c2cc(N)n3nc(-c4c[nH]c5ccccc45)cc3n2)c2cc(F)ccc21`, the growth is 59.7%.
Consider `Cc1nc2sccn2c1-c1nnc(SCc2ccccc2)o1`, for which the growth was 74.2%.
Turning to `Nc1cc(-c2c[nH]c3ccc(Br)cc23)nc2cc(-c3c[nH]c4ccccc34)nn12`, the growth was -54% (active).
For `COc1cc(/C=C/C(=O)c2cnn(-c3cc(=O)[nH]c4ccc(C)cc34)c2C)cc(OC)c1OC`, the growth is -45.8% (active).
On to `Nc1nc(-c2ccccc2)c(N=Nc2ccc(Cl)cc2Cl)s1`, for which the growth was -20% (active).
As for `O=C(Nc1ccc(Cl)c(C(F)(F)F)c1)N1CCN(c2cc(-c3cn(-c4ccccc4)nc3-c3cccc(O)c3)ccn2)CC1`, the growth was 5.37% (active).
